Data taken from the supplement of paper PMC10849652.
Targets with a hit are over-represented here; the source holds about 7,900 in all. About 0.6% of all pairs of compound and target were hits. Values without a mark were called inactive.

Experiments:
Assay in all cases: log2 fold change, soluble protein after heating vs DMSO (PISA); higher = thermal stabilisation; K562 cells, 10 uM, 30 min; active = over 0.2 and 3.5 SD of the protein, either way, in both replicates (recomputed)
[1] = compound: CC[C@@H]1C(=O)N(C)c2cnc(Nc3ccc(C(=O)NC4CCN(C)CC4)cc3OC)nc2N1C1CCCC1
Procedure, shortened: (§1)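 Thermal stability values are relative to control samples and come from duplicates. They are expressed as log2 fold changes. For measurement, K562 cells (2×10^6 cells/mL) received 10 μM compound for 30 min, and aliquots were heated for 3 min over 48°C-58°C, pooled, and extracted at 4°C in PBS with 0.5% NP-40. Soluble protein, the supernatant after 21,000xg for 90 min, was quantified by TMTpro 16plex LC-MS/MS with equalised channel sums.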

volasertib = compound: CC[C@@H]1C(=O)N(C)c2cnc(Nc3ccc(C(=O)N[C@H]4CC[C@H](N5CCN(CC6CC6)CC5)CC4)cc3OC)nc2N1C(C)C [volasertib]
Procedure, shortened: as §1

[2] = compound: CC[C@H](C)N1C=C(C2=C(C=C(C=C21)C3=CN=C(C=C3)N4CCNCC4)C(=O)NCC5=C(C=C(NC5=O)C)C)C
Procedure, shortened: as §1

epoxomicin = compound: CC[C@H](C)[C@@H](C(=O)N[C@@H]([C@@H](C)O)C(=O)N[C@@H](CC(C)C)C(=O)[C@]1(CO1)C)NC(=O)[C@H]([C@@H](C)CC)N(C)C(=O)C [epoxomicin]
Procedure, shortened: as §1

[3] = compound: CCn1c(C(=O)N(C2CC2)C2CC2)cc2c3c(ncn3C)c(Nc3cc(C)n(C)n3)nc21
Procedure, shortened: as §1

[4] = compound: CCn1cc(-c2ccnc3[nH]c(-c4cccc(CN(C)C)c4)cc23)c(-c2ccc(NC(=O)N(C)C)cc2)n1
Procedure, shortened: as §1

[5] = compound: CN(C)CC(=O)Nc1ccc2[nH]c(=O)c3ccccc3c2c1
Procedure, shortened: as §1

rosiglitazone = compound: CN(CCOC1=CC=C(C=C1)C[C@H]2C(=O)NC(=O)S2)C3=CC=CC=N3 (racemic) [rosiglitazone]
Procedure, shortened: as §1

[6] = compound: CN1C2=C(C3=C1C(=O)N(N=C3)CC4=CC(=CC=C4)N)SC(=C2)S(=O)C
Procedure, shortened: as §1

[7] = compound: CN1CCC(CNc2ccc3ncc(-c4cccc(OC(F)(F)F)c4)n3n2)CC1
Procedure, shortened: as §1

saracatinib = compound: CN1CCN(CCOc2cc(OC3CCOCC3)c3c(Nc4c(Cl)ccc5c4OCO5)ncnc3c2)CC1 [saracatinib]
Procedure, shortened: as §1

sotrastaurin = compound: CN1CCN(c2nc(C3=C(c4c[nH]c5ccccc45)C(=O)NC3=O)c3ccccc3n2)CC1 [sotrastaurin]
Procedure, shortened: as §1

alvocidib = compound: CN1CC[C@H](c2c(O)cc(O)c3c(=O)cc(-c4ccccc4Cl)oc23)[C@H](O)C1 [alvocidib]
Procedure, shortened: as §1

Tubastatin A = compound: CN1CCc2c(c3ccccc3n2Cc2ccc(C(=O)NO)cc2)C1 [Tubastatin A]
Procedure, shortened: as §1

[8] = compound: CNC(=O)C1=CC=CC=C1NC2=NC(=NC=C2Cl)NC3=C(C=C(C=C3)N4CCOCC4)OC
Procedure, shortened: as §1

defactinib = compound: CNC(=O)c1ccc(Nc2ncc(C(F)(F)F)c(NCc3nccnc3N(C)S(C)(=O)=O)n2)cc1 [defactinib]
Procedure, shortened: as §1

rucaparib = compound: CNCc1ccc(-c2[nH]c3cc(F)cc4c3c2CCNC4=O)cc1 [rucaparib]
Procedure, shortened: as §1

[9] = compound: CNc1nc(-c2ccc3c(N)n[nH]c3c2)cc(N2C[C@@H](C(=O)NC3CCCCC3)CC[C@H]2C)n1
Procedure, shortened: as §1

encorafenib = compound: COC(=O)N[C@@H](C)CNc1nccc(-c2cn(C(C)C)nc2-c2cc(Cl)cc(NS(C)(=O)=O)c2F)n1 [encorafenib]
Procedure, shortened: as §1

[10] = compound: COC(=O)[C@H](CCSC)NC(=O)C1=C(C=C(C=C1)NC[C@H](CS)N)C2=CC=CC=C2
Procedure, shortened: as §1

Sequence of UniProt Q12986 (Q12986 whole entry, looked up): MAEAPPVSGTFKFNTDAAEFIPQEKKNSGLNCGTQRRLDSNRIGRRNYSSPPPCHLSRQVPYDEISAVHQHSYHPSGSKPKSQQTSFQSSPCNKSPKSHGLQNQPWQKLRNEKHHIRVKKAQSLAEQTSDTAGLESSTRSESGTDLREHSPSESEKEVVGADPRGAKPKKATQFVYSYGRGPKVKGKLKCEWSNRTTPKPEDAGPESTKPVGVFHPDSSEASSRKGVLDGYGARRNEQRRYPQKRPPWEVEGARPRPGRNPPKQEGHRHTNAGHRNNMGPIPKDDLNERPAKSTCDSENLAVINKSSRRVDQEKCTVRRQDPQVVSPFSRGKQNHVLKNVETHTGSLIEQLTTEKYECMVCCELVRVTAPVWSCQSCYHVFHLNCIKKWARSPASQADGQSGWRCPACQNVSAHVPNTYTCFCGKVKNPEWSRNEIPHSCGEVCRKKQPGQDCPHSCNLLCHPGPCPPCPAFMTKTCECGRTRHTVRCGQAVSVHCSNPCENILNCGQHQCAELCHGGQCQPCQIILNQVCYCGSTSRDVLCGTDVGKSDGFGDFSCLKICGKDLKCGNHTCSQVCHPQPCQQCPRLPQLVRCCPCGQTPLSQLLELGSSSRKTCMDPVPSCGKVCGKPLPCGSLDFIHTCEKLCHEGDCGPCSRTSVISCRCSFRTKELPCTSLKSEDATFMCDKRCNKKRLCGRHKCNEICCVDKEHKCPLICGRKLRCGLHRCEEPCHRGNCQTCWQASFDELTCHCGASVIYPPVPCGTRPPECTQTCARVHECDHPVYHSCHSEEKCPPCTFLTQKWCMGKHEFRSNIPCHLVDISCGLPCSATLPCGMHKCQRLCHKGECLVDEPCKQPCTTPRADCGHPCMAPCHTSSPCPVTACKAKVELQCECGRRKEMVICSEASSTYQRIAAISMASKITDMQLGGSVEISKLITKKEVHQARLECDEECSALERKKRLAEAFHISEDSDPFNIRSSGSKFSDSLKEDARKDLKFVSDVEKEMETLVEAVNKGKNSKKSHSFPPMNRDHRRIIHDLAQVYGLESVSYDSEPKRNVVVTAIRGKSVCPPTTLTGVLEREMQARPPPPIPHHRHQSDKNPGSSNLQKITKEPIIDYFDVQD
Sequence of UniProt P43246 (P43246 whole entry, looked up): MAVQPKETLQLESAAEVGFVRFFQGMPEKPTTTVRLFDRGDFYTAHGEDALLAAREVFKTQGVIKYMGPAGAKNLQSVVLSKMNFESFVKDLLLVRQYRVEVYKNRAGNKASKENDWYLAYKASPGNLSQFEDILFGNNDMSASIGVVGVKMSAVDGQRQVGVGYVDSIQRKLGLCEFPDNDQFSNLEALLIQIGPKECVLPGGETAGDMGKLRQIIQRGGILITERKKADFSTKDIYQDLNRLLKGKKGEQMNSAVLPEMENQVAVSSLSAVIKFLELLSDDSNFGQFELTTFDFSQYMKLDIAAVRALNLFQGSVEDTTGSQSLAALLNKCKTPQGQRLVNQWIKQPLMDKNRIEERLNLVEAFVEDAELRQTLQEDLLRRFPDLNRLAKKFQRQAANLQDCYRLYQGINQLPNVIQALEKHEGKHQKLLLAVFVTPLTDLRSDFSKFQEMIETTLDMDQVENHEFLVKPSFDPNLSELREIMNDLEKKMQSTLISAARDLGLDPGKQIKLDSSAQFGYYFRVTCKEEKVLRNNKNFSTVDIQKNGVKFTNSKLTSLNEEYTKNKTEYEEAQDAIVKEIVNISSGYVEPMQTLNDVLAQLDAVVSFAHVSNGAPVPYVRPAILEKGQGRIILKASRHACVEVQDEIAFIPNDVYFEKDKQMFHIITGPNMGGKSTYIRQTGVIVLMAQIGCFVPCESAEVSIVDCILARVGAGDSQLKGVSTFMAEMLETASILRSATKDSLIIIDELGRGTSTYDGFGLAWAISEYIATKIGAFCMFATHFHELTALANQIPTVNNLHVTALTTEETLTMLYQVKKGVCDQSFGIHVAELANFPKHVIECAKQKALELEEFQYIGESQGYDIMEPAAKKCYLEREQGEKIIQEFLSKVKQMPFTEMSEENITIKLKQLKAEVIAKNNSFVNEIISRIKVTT
Sequence of UniProt Q14978 (Q14978 whole entry, looked up): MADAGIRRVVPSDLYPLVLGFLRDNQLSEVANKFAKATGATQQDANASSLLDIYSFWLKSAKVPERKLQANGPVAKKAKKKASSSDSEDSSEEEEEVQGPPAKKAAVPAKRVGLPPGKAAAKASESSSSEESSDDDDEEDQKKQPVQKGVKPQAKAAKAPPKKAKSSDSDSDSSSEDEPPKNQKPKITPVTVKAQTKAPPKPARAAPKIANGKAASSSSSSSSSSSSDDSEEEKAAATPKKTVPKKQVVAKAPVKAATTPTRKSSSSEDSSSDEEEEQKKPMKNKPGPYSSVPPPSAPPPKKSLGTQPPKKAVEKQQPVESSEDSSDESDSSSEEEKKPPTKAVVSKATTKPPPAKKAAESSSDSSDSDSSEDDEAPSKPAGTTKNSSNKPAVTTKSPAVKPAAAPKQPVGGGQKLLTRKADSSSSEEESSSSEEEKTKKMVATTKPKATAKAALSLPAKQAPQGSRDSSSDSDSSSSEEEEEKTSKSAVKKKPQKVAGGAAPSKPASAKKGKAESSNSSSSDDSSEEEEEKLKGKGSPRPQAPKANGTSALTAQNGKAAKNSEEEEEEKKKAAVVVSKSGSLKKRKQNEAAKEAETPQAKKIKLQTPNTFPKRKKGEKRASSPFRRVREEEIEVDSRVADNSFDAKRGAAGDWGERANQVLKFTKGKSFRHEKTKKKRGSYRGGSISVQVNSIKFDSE
Sequence of UniProt Q9H8H0 (Q9H8H0 whole entry, looked up): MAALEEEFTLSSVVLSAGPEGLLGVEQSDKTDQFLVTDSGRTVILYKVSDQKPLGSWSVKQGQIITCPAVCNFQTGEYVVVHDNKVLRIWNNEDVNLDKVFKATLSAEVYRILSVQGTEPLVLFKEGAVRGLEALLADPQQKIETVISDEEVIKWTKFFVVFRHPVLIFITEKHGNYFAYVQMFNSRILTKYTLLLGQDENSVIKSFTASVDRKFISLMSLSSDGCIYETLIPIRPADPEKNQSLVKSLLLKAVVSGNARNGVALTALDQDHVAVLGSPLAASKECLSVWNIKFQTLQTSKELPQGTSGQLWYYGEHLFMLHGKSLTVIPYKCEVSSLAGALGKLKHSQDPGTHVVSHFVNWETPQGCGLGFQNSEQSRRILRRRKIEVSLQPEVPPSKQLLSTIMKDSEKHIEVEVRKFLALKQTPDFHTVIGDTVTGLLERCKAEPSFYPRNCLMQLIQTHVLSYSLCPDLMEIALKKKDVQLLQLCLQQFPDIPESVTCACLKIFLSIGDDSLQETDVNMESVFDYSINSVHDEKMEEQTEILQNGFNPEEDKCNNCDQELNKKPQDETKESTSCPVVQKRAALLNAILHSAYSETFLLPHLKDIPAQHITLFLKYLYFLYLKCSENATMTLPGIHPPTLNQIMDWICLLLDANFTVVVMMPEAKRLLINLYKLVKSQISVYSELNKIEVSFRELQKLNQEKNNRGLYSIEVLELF
Sequence of UniProt P55786 (P55786 whole entry, looked up): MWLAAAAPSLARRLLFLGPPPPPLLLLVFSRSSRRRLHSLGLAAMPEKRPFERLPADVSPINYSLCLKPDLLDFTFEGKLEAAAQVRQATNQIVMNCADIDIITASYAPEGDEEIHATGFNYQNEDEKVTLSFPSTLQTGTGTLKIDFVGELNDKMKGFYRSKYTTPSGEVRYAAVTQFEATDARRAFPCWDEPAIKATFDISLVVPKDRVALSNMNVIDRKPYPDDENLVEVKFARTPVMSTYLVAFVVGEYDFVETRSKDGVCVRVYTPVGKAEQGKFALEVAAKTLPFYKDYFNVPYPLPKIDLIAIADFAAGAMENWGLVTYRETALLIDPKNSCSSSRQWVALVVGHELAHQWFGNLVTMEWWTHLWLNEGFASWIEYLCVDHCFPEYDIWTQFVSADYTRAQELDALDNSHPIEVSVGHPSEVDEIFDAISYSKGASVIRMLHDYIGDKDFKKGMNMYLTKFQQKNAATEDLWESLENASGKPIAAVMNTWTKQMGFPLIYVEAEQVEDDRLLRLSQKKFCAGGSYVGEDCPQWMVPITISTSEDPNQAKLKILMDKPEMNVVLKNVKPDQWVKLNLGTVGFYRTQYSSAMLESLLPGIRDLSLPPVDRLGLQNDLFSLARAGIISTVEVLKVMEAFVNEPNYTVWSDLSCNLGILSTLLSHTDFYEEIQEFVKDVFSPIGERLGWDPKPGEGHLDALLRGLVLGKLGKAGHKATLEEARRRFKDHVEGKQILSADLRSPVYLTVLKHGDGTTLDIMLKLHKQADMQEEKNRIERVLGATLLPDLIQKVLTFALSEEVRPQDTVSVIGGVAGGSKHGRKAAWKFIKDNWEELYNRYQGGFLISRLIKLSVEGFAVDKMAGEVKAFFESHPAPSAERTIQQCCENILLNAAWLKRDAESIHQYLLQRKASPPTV
Sequence of UniProt P49116 (P49116 whole entry, looked up): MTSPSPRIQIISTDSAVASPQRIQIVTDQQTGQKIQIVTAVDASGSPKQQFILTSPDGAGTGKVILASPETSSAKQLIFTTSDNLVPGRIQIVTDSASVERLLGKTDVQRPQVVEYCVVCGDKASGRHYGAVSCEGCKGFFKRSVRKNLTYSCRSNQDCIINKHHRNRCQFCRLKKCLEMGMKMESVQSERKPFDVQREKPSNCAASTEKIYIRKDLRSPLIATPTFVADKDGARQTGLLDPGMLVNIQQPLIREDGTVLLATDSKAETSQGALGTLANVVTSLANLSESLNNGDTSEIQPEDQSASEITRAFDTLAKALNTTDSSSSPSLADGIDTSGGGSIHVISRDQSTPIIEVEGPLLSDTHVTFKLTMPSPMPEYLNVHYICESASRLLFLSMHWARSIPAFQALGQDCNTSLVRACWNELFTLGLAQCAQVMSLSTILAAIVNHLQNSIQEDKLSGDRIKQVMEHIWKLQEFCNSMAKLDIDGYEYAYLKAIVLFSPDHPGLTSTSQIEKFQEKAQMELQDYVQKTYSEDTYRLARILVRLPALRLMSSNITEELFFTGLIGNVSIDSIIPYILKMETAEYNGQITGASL

| Target | log2 fold change [1] | log2 fold change (volasertib) | log2 fold change [2] | log2 fold change (epoxomicin) | log2 fold change [3] | log2 fold change [4] | log2 fold change [5] | log2 fold change (rosiglitazone) | log2 fold change [6] | log2 fold change [7] | log2 fold change (saracatinib) | log2 fold change (sotrastaurin) | log2 fold change (alvocidib) | log2 fold change (Tubastatin A) | log2 fold change [8] | log2 fold change (defactinib) | log2 fold change (rucaparib) | log2 fold change [9] | log2 fold change (encorafenib) | log2 fold change [10] |
| --- | --- | --- | --- | --- | --- | --- | --- | --- | --- | --- | --- | --- | --- | --- | --- | --- | --- | --- | --- | --- |
| MSH3 (UniProt P20585) | -0.032 | -0.179 | -0.003 | 0.062 | -0.072 | -0.019 | -0.028 | 0.019 | -0.008 | 0.047 | -0.013 | -0.003 | -0.015 | 0.045 | -0.026 | 0.015 | 0.031 | -0.011 | 0.069 | -0.02 |
| MT-ND4 (UniProt P03905) | 0 | -0.102 | -0.028 | 0 | -0.071 | 0.391 (active) | -0.025 | 0.159 | -0.065 | 0.029 | 0.048 | -0.025 | -0.022 | 0.061 | 0.053 | -0.143 | -0.077 | -0.145 | 0.058 | 0.057 |
| NOLC1 isoform 2 (UniProt Q14978) | -0.155 | -0.024 | -0.051 | -0.06 | -0.015 | 0.047 | -0.048 | -0.018 | 0.026 | -0.112 | -0.007 | -0.036 | -0.206 | 0.153 | -0.122 | -0.346 (active) | -0.025 | -0.089 | -0.007 | 0 |
| MRPS10 (UniProt P82664) | 0.02 | 0.027 | 0.088 | -0.022 | -0.021 | 0.045 | 0.085 | 0.003 | 0.066 | 0.068 | -0.029 | -0.076 | -0.007 | 0.035 | -0.034 | -0.071 | 0.006 | 0.097 | 0.014 | -0.055 |
| NNT (UniProt Q13423) | 0 | 0.013 | 0.036 | 0.023 | -0.018 | -0.073 | 0.015 | 0.042 | -0.097 | -0.008 | 0.005 | 0 | -0.024 | -0.01 | 0.017 | -0.009 | -0.053 | -0.036 | -0.001 | -0.014 |
| NOL11 (UniProt Q9H8H0) | 0.029 | -0.097 | -0.025 | -0.015 | -0.031 | -0.027 | -0.005 | -0.025 | -0.028 | 0.126 | 0.093 | 0.022 | 0.089 | -0.08 | 0.007 | 0.186 | 0.071 | 0.002 | -0.012 | -0.009 |
| NOP2 isoform 4 (UniProt P46087) | 0.196 | 0.348 | -0.03 | -0.328 | -0.098 | 0.364 | -0.346 | -0.056 | 0.546 | 0.494 | -0.09 | -0.007 | 0.574 | 0.079 | 0.064 | 1.26 (active) | 0.673 | 0.115 | 0.238 | -0.024 |
| NANS (UniProt Q9NR45) | 0.015 | -0.013 | 0.032 | 0.016 | 0.04 | -0.041 | 0.009 | 0.032 | -0.434 (active) | 0.034 | 0.022 | -0.058 | -0.091 | -0.026 | 0.034 | -0.033 | -0.084 | 0.051 | 0.004 | -0.015 |
| NR2C2 isoform 2 (UniProt P49116) | 0.051 | -0.102 | 0.055 | 0.036 | -0.015 | 0.049 | -0.069 | 0.022 | 0.036 | 0.046 | 0.052 | -0.041 | 0.077 | -0.013 | 0.005 | 0.001 | 0.071 | -0.044 | 0.053 | 0.028 |
| MRPS22 (UniProt P82650) | 0.007 | -0.05 | 0.125 | 0.004 | -0.03 | -0.068 | 0.004 | -0.006 | 0.084 | 0.103 | -0.098 | -0.122 | -0.051 | -0.006 | -0.038 | 0.058 | 0.143 | 0.169 | 0.064 | -0.051 |
| NFX1 (UniProt Q12986) | 0.029 | 0.15 | -0.001 | -0.144 | 0.029 | 0.232 | -0.216 | 0.138 | 0.128 | 0.197 | -0.246 | -0.09 | 0.08 | -0.001 | 0.014 | 0.009 | 0.269 | -0.237 | -0.01 | 0 |
| MTMR14 (UniProt Q8NCE2) | -0.194 | -0.622 (active) | 0.037 | 0.019 | 0.009 | -0.056 | 0.001 | 0.026 | 0.022 | -0.039 | -0.037 | -0.042 | -0.059 | 0 | 0.008 | -0.058 | -0.017 | -0.064 | -0.026 | 0.038 |
| NUP210 (UniProt Q8TEM1) | -0.001 | -0.12 | 0 | 0.03 | 0.002 | -0.053 | 0.03 | 0.03 | -0.026 | -0.348 (active) | 0.017 | -0.019 | -0.04 | -0.003 | -0.147 | -0.021 | -0.039 | -0.07 | 0.027 | -0.035 |
| MSH2 (UniProt P43246) | -0.103 | -0.173 | 0.039 | 0.066 | -0.034 | 0.036 | 0.059 | 0.046 | -0.019 | -0.067 | -0.006 | -0.072 | -0.111 | 0.041 | 0.065 | -0.153 | -0.06 | 0.031 | 0.062 | -0.037 |
| NPEPPS (UniProt P55786) | -0.005 | -0.023 | 0.079 | -0.022 | 0.082 | -0.102 | 0.007 | 0.046 | -0.098 | -0.141 | -0.013 | 0.108 | -0.077 | 0.012 | -0.082 | -0.004 | 0.013 | 0.075 | -0.032 | 0.231 (active) |
| NTMT1 (UniProt Q9BV86) | -0.047 | -0.004 | 0.051 | 0.092 | 0.005 | -0.141 | 0.081 | -0.022 | -0.037 | 0.099 | -0.048 | 0.055 | -0.104 | -0.071 | -0.032 | -0.081 | 0.169 | 0.184 | 0.06 | -0.157 |
